From PubChem
TRHR agonist = TRH receptor (human) agonism | P34981 | TRHR cells, calcium flux fluo-8, FDSS agonist mode | activation, % at 2 µM | hit rate 0.18% among 360,000; also: 0% is about no effect
Target sequence (P34981 whole entry, looked up): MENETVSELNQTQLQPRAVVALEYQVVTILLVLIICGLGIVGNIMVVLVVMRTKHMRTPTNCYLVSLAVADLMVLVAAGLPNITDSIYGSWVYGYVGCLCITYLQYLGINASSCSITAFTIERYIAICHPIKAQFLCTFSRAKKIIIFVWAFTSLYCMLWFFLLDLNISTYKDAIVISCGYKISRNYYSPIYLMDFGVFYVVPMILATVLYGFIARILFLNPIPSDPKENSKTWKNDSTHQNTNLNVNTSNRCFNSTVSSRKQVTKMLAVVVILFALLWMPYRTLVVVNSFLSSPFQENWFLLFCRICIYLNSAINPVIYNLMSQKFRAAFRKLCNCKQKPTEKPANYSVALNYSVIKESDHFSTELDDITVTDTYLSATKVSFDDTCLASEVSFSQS
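TRHR-expressing cells, plated overnight in medium with 10% serum, were loaded with fluo-8 calcium dye at room temperature. After a 10 s baseline, library compound was pin-added and calcium release was recorded kinetically (ex 480/em 530) as agonist response.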
GRP78 ERSR act = inducers of ER stress response in human glioma cells; Potency, µM, for inactives: at the highest dose activation, most hits filed as activators; hit rate 0.02% among 420,000; U87-MG GRP78 promoter luciferase reporter, 16 h; active = well fitted activation curve with a large enough effect; inconclusive = small, poorly fitted or top-dose-only effect; inactive = no such curve, though single readings can be large or run the other way; also: potency is read from the fitted curve at half-maximal effect; series mostly up to about 76 µM; % of control where 0% means no effect; nearly all actives have a fitted effect of over 35% in size
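Stably transfected U87-MG human glioma cells carrying a GRP78-based luminescent sensor were seeded at 1000 cells/well, pin-dosed with compounds and incubated 16 h. Luciferase reagent was then added, and end-point luminescence was read after 10 min at room temperature.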
TRHR PAM = allosteric enhancers of human TRH receptor; AID 493056; enhancement, % at 2 µM; TRHR cells, fluo-8 calcium fluorescence, EC20 TRH enhancement; hit rate 0.66% among 360,000; P34981; in the data active = enhancement above about 30%; also: 0% is about no effect
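Enhancer read-out: after compound pinning and an initial kinetic agonist-mode read, an EC20 of TRH (10 nM final) was injected and fluo-8 calcium signal (Ex 480/Em 530) followed at 1 s/cycle for 100 cycles in TRHR-expressing cells.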
D1 potentiator = potentiators of human D1 dopamine receptor; potentiation, % at 10 µM; hit rate 0.036% among 360,000; P21728; HEK293 TREx D1 cells, calcium flux, dopamine EC20 potentiation; in the data active = potentiation above about 30%; also: 0% is about no effect
D1 antagonist = human D1 dopamine receptor antagonism | AID 504652 | hit rate 3.2% among 360,000 | P21728 | HEK293 TREx D1 cells, calcium flux, dopamine EC80; stronger effect = lower value | activity change, negative = inhibition, % at 10 µM; in the data active = activity change below about -30%; also: % is scaled to controls: 0 for no effect and ±100 for the full control effect
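After overnight tetracycline induction at 30 C, force-coupled D1 HEK293 cells took up a no-wash calcium dye at room temperature. Compounds were added and monitored 180 s, and the response to EC80 dopamine was then recorded.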
D1 ag = activates the human D1 dopamine receptor; P21728; HEK293 T-REx D1 cells, calcium flux, agonist mode; hit rate 1% among 360,000; AID 504660; activation, % at 2 µM; also: 0% is about no effect
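Tetracycline-induced HEK293 TREx D1 cells, force-coupled to calcium signalling, were dye-loaded with a no-wash calcium kit. Compound was pin-added after a 10 s baseline. Fluorescence was read kinetically at 1 cycle/s for 180 s, with calcium rises flagged as agonism.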
Starred values were filed as active, the others as inactive; u = inconclusive; x = not tested or not shown; ! = a repeat was not active. This is a sample that favours compounds with a hit; in the whole collection about 4% have one here. Rule as the data show it, unless noted: active = activation above about 30%; inactive = the rest.

SMILES	TRHR agonist	GRP78 ERSR act	TRHR PAM	D1 potentiator	D1 antagonist	D1 ag
CC(C)(C)N=C1NC(=NC(C)(C)C)c2ccccc21	0	0%	2	-2	-41*	19
Cc1nc2c(c(=O)c3ccccc3n2C)c(=O)n1C1CCCCCC1	33*	-4%	-6	0	9	154*
CCOC(=O)c1c(NC(=O)/C=C/c2ccc(OCC)cc2)sc(C)c1C	1	-1%	0	-3	-80*	3
O=C(NCCN1CCCCC1)c1ccc(Cn2c(SCc3ccc(F)cc3)nc3cccnc32)cc1	0	-1%	-9	0	-32*	0
COc1ccc(CN2CCN(CCCc3ccccc3)CC2)c(OC)c1	0	x	55*	-3	5	5
c1ccc(CNc2ncnc3c2cnn3Cc2ccccc2)cc1	8	-4%	-1	-9	-15	52*
Cn1c(=O)oc2cc(S(=O)(=O)N3CCC(C(=O)N4CCN(c5cccc(Cl)c5)CC4)CC3)ccc21	-2	0%	0	-4	-31*	19
Cc1nc(-c2ccccc2)sc1CCNC(=O)C(=O)Nc1ccc2c(c1)OCCO2	0	-4%	-3	0	-45*	7
COCCn1c(C)cc(C(=O)COC(=O)Cc2n[nH]c(=O)c3ccccc23)c1C	0	2%	-2	6	-14	14
COc1ccc(C)cc1NC(=O)C1CCCN(S(=O)(=O)c2ccc3[nH]c(=O)ccc3c2)C1 (configuration not stated)	-1	-7%	47*!	-8	-8	1
Fc1ccc(F)c(CNc2ncnc3cc(Cl)ccc23)c1	3	-5%	-5	-8	-30*	11
Cc1nc(=O)cc(-c2ccccc2)n1-c1ccccc1	0	0%	-5	-3	-3	1
Cc1sc(NC(=O)C2CC(Cl)=CCC2C(=O)O)c(C#N)c1C (configuration not stated)	0	-1%	-5	-5	9	0
COc1ccc(C)cc1NC(=O)COC(C)=O	0	-3%	6	1	2	2
Cn1nc(C(=O)Nc2cccc(C(F)(F)F)c2)c2ccccc2c1=O	-1	-5%	-4	-6	-10	4
COc1ccc(/C=C2\Sc3ccc(C(=O)N4CCN(Cc5ccccc5)CC4)cc3N(C)C2=O)cc1OC	0	-4%	3	-8	-14	4
COCCNCCCCOc1ccc(Br)cc1C	0	-4%	-1	-8	-17	11
COc1ccccc1C(=O)NCCC(=O)NCc1cccs1	1	1%	9	-2	15	0
Cc1ccc(C(CNC(=O)Nc2ccc(Cl)cc2)N2CCN(C)CC2)cc1 (configuration not stated)	1	-4%	-2	-14	-44*	6
CC(=O)c1ccc(S(=O)(=O)NCCC(=O)OCC(=O)N2CCCC2=O)cc1	0	3%	-6	7	3	5
Nc1nc(COC(=O)c2ccc3c(c2)OCCO3)nc(Nc2ccccc2)n1	0	-3%	3	-6	-31*	33*
CCC(=NNC(=O)c1ccc2c(c1)nc(C)n2CC)c1cc(F)ccc1O	x	3%	x	x	x	x
Cc1nn2c(-c3cccnc3)ccnc2c1-c1ccccc1	0	-3%	-1	-8	-44*	4
Cc1ccsc1/C=N/NC(=O)c1ccc2ccccc2c1	0	0%	-25	-11	-49*	0
COc1ccc(S(=O)(=O)N2CCC(NC(=O)Nc3ccc(C)cc3)CC2)cc1	x	-5%	x	x	x	x
SMILES	TRHR agonist	GRP78 ERSR act	TRHR PAM	D1 potentiator	D1 antagonist	D1 ag
O=C(Nc1ccc2c(c1)OCO2)c1ccc[n+]([O-])c1	0	0%	-7	3	-39*	0
c1ccc(SCCc2ccncc2)cc1	0	4%	1	-4	-7	4
CN(C)S(=O)(=O)N1CCN(c2ccccc2Cl)CC1	-1	1%	-1	2	5	3
CCc1cc2c(=O)c(Oc3ccccc3F)c(C)oc2c(CN(C)C)c1O	0	-3%	-1	-8	-20	2
Cc1ccc(C(=O)N(Cc2nnc(-c3ccc(Cl)cc3)o2)C2CC2)o1	-2	3%	-14	2	1	-1
COc1ccc(C(CCN2CCN(c3ccccc3)CC2)c2c(OC)cc(OC)c3c(-c4ccccc4)cc(=O)oc23)cc1 (configuration not stated)	0	-3%	1	-9	-42*	4
CC(=O)Nc1ccc(NC(=O)Cn2cc3c(n2)CCCC3)cc1	0	-2%	-3	3	8	1
CC(=O)Nc1ccc(S(=O)(=O)N2CCN(c3ccc([N+](=O)[O-])cc3)CC2)cc1	1	-2%	-7	-5	-35*	5
COc1cccc(NS(=O)(=O)c2ccc(Br)s2)c1	0	-1%	4	-4	-35*	19
CN(C(=O)c1ccncc1)c1nnc(-c2cccnc2)s1	1	1%	2	2	0	2
CCOC(=O)c1ccc2c(c1)N(C)C(=O)c1ccccc1S2	-1	-5%	-1	-1	3	1
COc1ccccc1CNC(=O)CN1C(=O)CCc2cc(S(=O)(=O)N3CCCCC3)ccc21	-1	1%	-7	1	-56*	-1
COCCCn1c(=S)[nH]c2c(sc3ccccc32)c1=O	0	3%	32*	0	3	4
CCOc1cc(CNCCc2ccc(S(N)(=O)=O)cc2)ccc1OCc1ccc(Cl)cc1	4	-14%	8	-16	-56*	79*
CC(C)Cn1c(N)c(C(=O)CSc2ccc3c(c2)OCCO3)c(=O)n(C)c1=O	1	1%	1	-7	-33*	24
Cc1ccc(-c2nc(N)c3c(-c4ccc(C)cc4)nn(C(C)(C)C)c3n2)cc1	1	0%	-1	-20	-46*	2
N#C/C(=C\c1ccncc1)c1nc2ccccc2c(=O)[nH]1	6	-1%	-4	-4	-39*	7
COc1ccccc1CNS(=O)(=O)CCNC(=O)c1ccccc1	-1	-2%	4	-4	-30*	8
COC(=O)c1ccc(NC(=O)CC2C(=O)N(c3ccccc3)C(=O)N2Cc2ccc(F)cc2)cc1 (configuration not stated)	1	-2%	-1	-2	-4	-2
Clc1cnc(N/N=C/c2ccncc2)c(Cl)c1	-1	-4%	-3	10	-2	3
O=C(CN(C(=O)CCC(=O)Nc1ccccn1)c1ccc(F)cc1)NCc1ccco1	-2	-4%	-10	x	3	14
